Shown are actives, neighbours in structure and some others; about 2.8% of the full set was active somewhere.
HIF-2a block: HIF-2a reporter inhibitors, primary screen, luminescence, 786-0 RCC cells; 786-0 RCC cells HIF-2a reporter, luciferase luminescence, overnight; inhibition, % at 18.8 µM; 0.72% of 360,000 active; AID 624352, 2012;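 active means inhibition of the luminescence signal of 40% or more relative to plate controls, in a single-dose primary screen at 18.75 µM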
Shn3 3UTR inh: reduction of Shn3 3'UTR firefly luciferase signal, primary screen, Schnurri-3 inhibitor project, cell-based, Clone20 osteoblasts, set 2 | Clone20 osteoblast Shn3 3'UTR firefly luciferase, 24 h | AID 588674, 2011 | 0.52% of 360,000 active | inhibition, % at 12.5 µM;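 active means mean inhibition of at least 75% with every replicate also reaching 75%; inconclusive means mean inhibition at least 75% but some replicate below; inactive means mean inhibition below 75%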
PAX8 reporter: inhibitors of PAX8-driven TPO luciferase reporter, primary screen, RMG-I cells, single concentration; AID 652154, 2013; 1.2% of 360,000 active; inhibition, % at 12.6 µM; SteadyGlo, 24 h;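 active means mean replicate inhibition at least 60% with every replicate also reaching 60%; inconclusive means only one of the two criteria is met; inactive means mean below 60% and not all replicates reaching 60%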;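 further: luciferase light reporting Pax8 driven TPO promoter activity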
Peg3 prom inh: Peg3 promoter-driven luciferase inhibitors, primary screen, cell-based, HeLa, luciferase luminescence | inhibition, % at 20 µM | 1.7% of 360,000 active | HeLa PEG-Prom luciferase reporter, overnight;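 active means inhibition of at least 50% at 20 µM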
LMP1 NFkB inh: EBV LMP1-driven NF-kappaB luciferase reporter inhibitors, primary screen, cell-based, luminescence, single point | inhibition, % at 12.5 µM | 0.69% of 350,000 active | LMP1-induced NF-kappaB luciferase reporter cells; in the data active means inhibition above about 41%; inconclusive means no clear call, values can overlap the other calls
MITF TRPM1 inh: inhibitors of MITF-dependent TRPM1 promoter reporter, primary screen, cell-based, SK-MEL-5, single point, luciferase; 0.83% of 330,000 active; SK-MEL-5 TRPM1 promoter luciferase, 24 h; AID 488899, 2010; inhibition, % at 12.5 µM;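 active means mean inhibition across replicates of 60% or more, whatever share of single replicates reaches that level; inconclusive means some that reach 60%, reason not given; inactive means mean inhibition across replicates below 60%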
Mdm2 MdmX conf: retested Mdm2-MdmX interaction blockers, confirmation, cell-based, luminescence, single concentration, set 2; inhibition, % at 8 µM; 99% of 740 active; SaOS-2 split-luciferase Mdm2/MdmX complementation; AID 504601, 2011; shares compounds with HIF-2a block;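 active means mean inhibition of the luminescence signal across two replicates at or above 26 percent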
Target sequence (O15151 whole entry, looked up): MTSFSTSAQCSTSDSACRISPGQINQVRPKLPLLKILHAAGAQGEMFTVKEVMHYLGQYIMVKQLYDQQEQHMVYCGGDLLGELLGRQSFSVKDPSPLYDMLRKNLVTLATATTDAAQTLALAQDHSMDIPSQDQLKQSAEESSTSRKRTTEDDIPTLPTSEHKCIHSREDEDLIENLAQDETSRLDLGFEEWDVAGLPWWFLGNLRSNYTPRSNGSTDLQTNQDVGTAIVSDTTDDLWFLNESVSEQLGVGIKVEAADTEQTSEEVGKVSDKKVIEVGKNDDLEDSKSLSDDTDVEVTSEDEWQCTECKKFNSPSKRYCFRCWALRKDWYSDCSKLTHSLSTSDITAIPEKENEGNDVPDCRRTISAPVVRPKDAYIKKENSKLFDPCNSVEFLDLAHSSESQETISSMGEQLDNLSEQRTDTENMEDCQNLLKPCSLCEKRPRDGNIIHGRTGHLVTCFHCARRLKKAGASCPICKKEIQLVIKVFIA
Target sequence (Q00987 whole entry, looked up): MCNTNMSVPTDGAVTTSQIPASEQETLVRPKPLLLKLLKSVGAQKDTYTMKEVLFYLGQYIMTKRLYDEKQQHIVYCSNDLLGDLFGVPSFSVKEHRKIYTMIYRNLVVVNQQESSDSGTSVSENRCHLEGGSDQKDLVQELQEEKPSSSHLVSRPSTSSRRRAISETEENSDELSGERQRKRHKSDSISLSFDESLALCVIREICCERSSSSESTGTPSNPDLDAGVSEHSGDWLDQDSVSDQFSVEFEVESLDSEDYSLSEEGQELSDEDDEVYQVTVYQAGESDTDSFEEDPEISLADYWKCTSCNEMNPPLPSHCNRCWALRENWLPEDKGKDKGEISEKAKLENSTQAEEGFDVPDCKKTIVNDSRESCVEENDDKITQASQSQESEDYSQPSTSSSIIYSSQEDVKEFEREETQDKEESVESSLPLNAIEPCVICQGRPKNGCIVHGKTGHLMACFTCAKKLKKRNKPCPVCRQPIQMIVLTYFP
HIF-2a inh conf: HIF-2a reporter inhibitor retest, confirmation, luminescence, 786-0 RCC cells; 56% of 1,800 active; HIF-2a luciferase reporter luminescence, overnight; inhibition, % at 18.8 µM; AID 651580, 2012; shares compounds with HIF-2a block;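 active means mean inhibition across four replicates of at least 40 percent at the single tested concentration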
HIF-1a cs: HIF-1a luciferase reporter signal reduction – MiaPaCa-2 cells, single concentration, counter-screen for HIF-2a inhibitor project, confirmation; 72% of 1,800 active; shares compounds with HIF-2a block; inhibition, % at 18.8 µM; MiaPaCa-2 HIF-1a luciferase reporter, desferoxamine, overnight;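 active means mean inhibition of the reporter signal across four replicates at the single tested dose of 50% or more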
Of the large screens only hits and unclear results are named; the others gave an inactive call (follow-up assays come after a bar, where shown).

C[C@@H]1CCCCO[C@@H](CN(C)Cc2ccc3c(c2)OCO3)[C@H](C)CN([C@@H](C)CO)C(=O)c2cc(NS(=O)(=O)c3ccc(Cl)cc3)ccc2O1	none (no result: HIF-2a block, Shn3 3UTR inh, Peg3 prom inh, LMP1 NFkB inh, MITF TRPM1 inh)
CC(C)/C=C(/C(=O)c1ccc(Cl)cc1Cl)n1cncn1	none
CC(=O)N1N=C(c2ccco2)CC1c1ccco1 (stereo not given)	none
CCOc1ccc(S(=O)(=O)Nc2cc(SCC(=O)O)c(O)c3ccccc23)cc1	none
Cc1ccc(S(=O)(=O)Nc2cccc3cccnc23)cc1	HIF-2a block 81, PAX8 reporter inconclusive, Peg3 prom inh 109, MITF TRPM1 inh 83 | Mdm2 MdmX conf 103 | HIF-2a inh conf 66 | HIF-1a cs inactive
Cc1ccc(NC(=O)CN2C(=O)N/C(=C/c3ccc(C)o3)C2=O)cc1	none (no result: PAX8 reporter)
O=[N+]([O-])c1ccc(N2CCOCC2)cc1O	none (no result: Shn3 3UTR inh)
CC(C)CC(NC(=O)OCc1ccccc1)C(=O)NC(Cc1ccccc1)C(=O)CCl (stereo not given)	HIF-2a block 48, Peg3 prom inh 93, MITF TRPM1 inh 114 | HIF-2a inh conf 73 | HIF-1a cs 87
C[C@@H]1CN([C@H](C)CO)C(=O)c2cc(NC(=O)CCC(F)(F)F)ccc2O[C@@H](C)CCCCO[C@H]1CN(C)C(=O)Nc1cccc2ccccc12	none (no result: HIF-2a block, Shn3 3UTR inh, Peg3 prom inh, LMP1 NFkB inh, MITF TRPM1 inh)
CC(C)(C)c1ccc(Cn2nnc3c(=O)[nH]c(C4CCCN(C(=O)c5cccs5)C4)nc32)cc1 (stereo not given)	HIF-2a block 42.5 | HIF-2a inh conf inactive | HIF-1a cs 84.1
[O-]/C(=C(\C(=S)Nc1cccc2ccccc12)[n+]1ccccc1)c1ccc2c(c1)OCCO2	HIF-2a block 69.6 | HIF-2a inh conf inactive | HIF-1a cs inactive
O=c1[nH]c(CN2CCN(S(=O)(=O)/C=C/c3ccccc3)CC2)nc2cc(Cl)ccc12	HIF-2a block 50.0 | HIF-2a inh conf inactive | HIF-1a cs 93.1
CC1=C(C(=O)OCc2ccccc2)C(c2cccc([N+](=O)[O-])c2)NC(=O)N1 (stereo not given)	none
CCc1nnc(NC(=O)c2nc(S(=O)(=O)Cc3ccc(C)cc3)ncc2Cl)s1	HIF-2a block 49.9, Shn3 3UTR inh 93.7, Peg3 prom inh 105.9, MITF TRPM1 inh 69.5 | Mdm2 MdmX conf 103.0 | HIF-2a inh conf 63.2 | HIF-1a cs 107.5
O=C(O)c1ccccc1-c1ccccc1C(=O)NCCCO	HIF-2a block 48 (no result: PAX8 reporter) | HIF-2a inh conf inactive | HIF-1a cs inactive
COc1cc(C=C2CN(C)C(=O)C2=O)ccc1O	none (no result: MITF TRPM1 inh)
CCOC(=O)Cc1csc(NC(=S)NC(=O)c2ccc([N+](=O)[O-])cc2)n1	HIF-2a block 63 | HIF-2a inh conf 71 | HIF-1a cs inactive
COc1ccc(/C=C/C(=O)c2cc(F)ccc2OC(=O)c2ccccc2)cc1OC	HIF-2a block 44, PAX8 reporter 77, MITF TRPM1 inh inconclusive | HIF-2a inh conf inactive | HIF-1a cs inactive
COc1ccc(NC(=S)NC(NC(=O)/C=C/c2ccccc2)C(Cl)(Cl)Cl)cc1 (stereo not given)	HIF-2a block 65.8, Peg3 prom inh 53.3 (no result: PAX8 reporter) | HIF-2a inh conf inactive | HIF-1a cs inactive
O=C(CCCN1C(=O)S/C(=C\c2ccccc2)C1=O)NNC(=O)c1ccccc1O	HIF-2a block 91, LMP1 NFkB inh inconclusive, MITF TRPM1 inh 71 | HIF-2a inh conf 90 | HIF-1a cs 97
CN(C)CCCn1cnc2c(c1=N)C(c1ccccc1)c1ccc3ccccc3c1O2 (stereo not given)	HIF-2a block 92.6, Peg3 prom inh 108.7, MITF TRPM1 inh 98.8 | Mdm2 MdmX conf 103.0 | HIF-2a inh conf inactive | HIF-1a cs 105.8
O=C(CCCc1nc(-c2ccccc2Cl)no1)NC1CCCC1	HIF-2a block 88, MITF TRPM1 inh 76 | HIF-2a inh conf 96 | HIF-1a cs 64
CC1CCC(C(C)C)C(OC(=O)C[n+]2cccc(C(N)=O)c2)C1 (stereo not given)	none (no result: PAX8 reporter)
O=[N+]([O-])c1ccc(Sc2nc3ccccc3o2)c([N+](=O)[O-])c1	HIF-2a block 92, Shn3 3UTR inh 98, Peg3 prom inh 97, MITF TRPM1 inh 87 (no result: PAX8 reporter) | HIF-2a inh conf 74 | HIF-1a cs 106
C[C@H](CO)N1C[C@H](C)[C@@H](CN(C)C(=O)Nc2ccccc2)Oc2ccc(NC(=O)CCN3CCOCC3)cc2CC1=O	none (no result: HIF-2a block, Shn3 3UTR inh, Peg3 prom inh, LMP1 NFkB inh, MITF TRPM1 inh)
CCC(CO)Oc1cc(NCc2ccccc2)c2ncn(C(C)C)c2c1 (stereo not given)	none
CC(C)NC(=O)N(C)C[C@@H]1Oc2ccc(N(C)C)cc2C(=O)N([C@@H](C)CO)C[C@@H]1C	none (no result: HIF-2a block, Shn3 3UTR inh, Peg3 prom inh, LMP1 NFkB inh, MITF TRPM1 inh)
COc1ccc(NC(=O)Nc2ccc3c(c2)C(=O)N([C@H](C)CO)C[C@@H](C)[C@H](CN(C)S(=O)(=O)c2ccccc2)OCCCC[C@H](C)O3)cc1	none (no result: HIF-2a block, Shn3 3UTR inh, Peg3 prom inh, LMP1 NFkB inh, MITF TRPM1 inh)
COC(=O)c1cc(=O)n(Cc2ccc(OC)c(OC)c2)c(=Nc2ccc(F)cc2)s1	HIF-2a block 70.0, Peg3 prom inh 81.2 | HIF-2a inh conf 68.2 | HIF-1a cs 102.1
C/C=C/c1ccc([C@@H]2[C@@H](CN(C)C(=O)CN(C)C)N(C(C)=O)[C@H]2CO)cc1	none (no result: HIF-2a block, Shn3 3UTR inh, Peg3 prom inh, LMP1 NFkB inh, MITF TRPM1 inh)
COCCNC(=O)c1ccccc1-c1ccccc1C(=O)O	none (no result: PAX8 reporter)
CCN(CC(=O)Nc1ccc(NC(C)=O)cc1)C(=O)/C=C/c1ccc(S(=O)(=O)N2CCCCCC2)cc1	HIF-2a block 42 | HIF-2a inh conf inactive | HIF-1a cs inactive
CCOC(=O)/C(=C\c1ccc(Cl)cc1)c1nc2sc(C)c(C)c2c(=O)[nH]1	HIF-2a block 94, Peg3 prom inh 108, MITF TRPM1 inh 78 | HIF-2a inh conf 98 | HIF-1a cs 107
CC(C)N=C(NS(=O)(=O)c1ccccc1)C(Cl)(Cl)Cl	HIF-2a block 84, PAX8 reporter 96, MITF TRPM1 inh 79 | HIF-2a inh conf 57 | HIF-1a cs inactive
C=CCn1c(C)cc(C(=O)CSc2ccc(NC(C)=O)cc2)c1C	HIF-2a block 50 (no result: PAX8 reporter) | HIF-2a inh conf 67 | HIF-1a cs inactive
O=C(NCC[C@H]1CC[C@H](NS(=O)(=O)c2cccc(F)c2)[C@@H](CO)O1)C1CCCCC1	none (no result: HIF-2a block, Shn3 3UTR inh, Peg3 prom inh, LMP1 NFkB inh, MITF TRPM1 inh)
CCOc1ccc(N2C(=O)/C(=C/c3cc(OC)c(OC)c(OC)c3)N(CC(=O)OC)C2=S)cc1	HIF-2a block 48 | HIF-2a inh conf inactive | HIF-1a cs inactive
CC1=C(C(=O)OCc2ccc3c(c2)OCO3)C(c2cccc([N+](=O)[O-])c2)NC(=O)N1 (stereo not given)	none | Mdm2 MdmX conf 74

Compound activity as filed in PubChem.
